JMJD2A Tudor = JMJD2A Tudor domain (human) inhibition; AlphaScreen JMJD2A-Tudor / H3K4me3 peptide binding; 4.4% of 390,000 active; O75164; Potency, µM (doses to about 114 µM), most hits filed as inhibitors; note: nearly all actives have a fitted effect of over 50% in size
L3MBTL1 block = blocks human L3MBTL1 | AlphaScreen L3MBTL1–H3K9me1 peptide binding | 0.66% of 230,000 active | Potency, µM (series often up to 57.1 µM), usual class: inhibitors | Q9Y468; note: nearly all actives have a fitted effect of over 60% in size
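First, the protein-peptide complex forms for 30 min at room temperature (L3MBTL1 50 nM, biotinylated H3K9me1 peptide 75 nM). Next, compounds are pin-transferred and incubated 30 min. Finally, AlphaScreen beads are added and read after 30 min.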
VDR inhibitor = inhibitors of human vitamin D receptor; VDR-SRC2-3 peptide fluorescence polarization, 2 h; 0.93% of 400,000 active; P11473; Potency, µM, hits mostly inhibitors; AID 504847
Target sequence (P11473 whole entry, looked up): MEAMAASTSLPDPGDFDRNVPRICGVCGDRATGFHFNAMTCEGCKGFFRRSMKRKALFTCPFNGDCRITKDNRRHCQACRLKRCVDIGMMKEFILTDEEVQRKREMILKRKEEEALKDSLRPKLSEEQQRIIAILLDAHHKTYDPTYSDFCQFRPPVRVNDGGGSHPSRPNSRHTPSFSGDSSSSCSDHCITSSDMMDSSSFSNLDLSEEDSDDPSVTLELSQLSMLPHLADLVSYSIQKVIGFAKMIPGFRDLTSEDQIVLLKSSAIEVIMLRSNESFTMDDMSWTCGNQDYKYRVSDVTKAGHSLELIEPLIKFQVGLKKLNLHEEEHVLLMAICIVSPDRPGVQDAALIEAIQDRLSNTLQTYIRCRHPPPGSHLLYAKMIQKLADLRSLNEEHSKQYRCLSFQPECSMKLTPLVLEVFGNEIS
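VDR–SRC2-3 interaction, FP format. Cmpds 23 nl via pintool, brief spin, 2 h ambient incubation.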
HP1b chromo inh = blocks HP1-beta chromodomain binding to methylated histone tails; P83916; AlphaScreen HP1-beta / biotin-H3K9me3 peptide binding; Potency, µM (top dose mostly 114 µM), most hits filed as inhibitors; 0.56% of 390,000 active; AID 540317; note: nearly all actives have a fitted effect of over 70% in size
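AlphaScreen: HP1-beta (50 nM) preformed 30 min with biotin-H3(1-18)K9me3 peptide (50 nM) in PBS pH 7.4, 0.01% Tween-20. Compound added for 30 min at RT, then streptavidin donor/nickel chelate acceptor beads (10 ug/mL) for 30 min.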
BAZ2B inh = BAZ2B (human) inhibition; AlphaScreen BAZ2B-H3K14Ac peptide displacement; Potency, µM (highest dose often 114 µM), actives largely listed as inhibitors; 4.4% of 360,000 active; AID 504333; note: nearly all actives have a fitted effect of over 60% in size
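Complex of BAZ2B and biotin-H3K14Ac (50 nM apiece) forms over 30 min at RT, then faces library compounds up to 110 uM for another 30 min; AlphaScreen beads added, 20 min dark incubation, luminescence read.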
PLK1 PBD block = PLK1 (human) polo-box domain binding inhibition | AID 720504 | Potency, µM, most hits filed as inhibitors | P53350 | Plk1 PBD binding of FITC phosphopeptide, fluorescence polarization | 2.8% of 360,000 active; note: series mostly up to about 57 µM; nearly all actives have a fitted effect of over 65% in size
A number is an active result; - = inactive; ? = inconclusive; . = no result shown; [ ] = remark or other dose. In the library only some 6.9% were active in any assay of this set; here they are far more common. Calls come from the whole dose curve; as a rule, active = well fitted curve in the direction sought with a large enough effect; inconclusive = small, poorly fitted or top-dose-only effect, or another doubt; inactive = no such curve, though single readings can be large; an effect the other way counts as inactive or inconclusive.

SMILES	JMJD2A Tudor	L3MBTL1 block	VDR inhibitor	HP1b chromo inh	BAZ2B inh	PLK1 PBD block
CCc1cccc(NC(=O)CN(C)S(=O)(=O)c2ccc3c(c2)CCCN3C(C)=O)c1	-	.	-	-	-	.
Cc1c(CC(=O)O)c(=O)oc2c(C)c3occ(-c4ccc(Br)cc4)c3cc12	?	.	?	-	?	30µM
O=C(N/N=C/c1cc([N+](=O)[O-])ccc1O)Nc1ccccc1	?	-	-	-	-	-
Cn1c(O)c(N=NC(=O)C2COc3ccccc3O2)c2ccccc21 (stereo not drawn)	?	-	-	?	-	27µM
CCN(CC)C(=O)c1sc2[nH]c(=S)n(-c3ccccc3)c(=O)c2c1C	?	-	-	-	?	-
C=CCNCCCCOc1ccc(C)cc1[N+](=O)[O-]	7.94µM	-	-	17.8µM	56.2µM	-
Cc1ccccc1OCC(=O)N(Cc1ccc(N(C)C)cc1)CC1CCCO1 (stereo not drawn)	44.7µM	.	-	?	31.6µM	.
CC(C)(C)c1ccc(S(=O)(=O)c2cnc(SCC(=O)Nc3ccc4c(c3)OCCO4)[nH]c2=O)cc1	-	.	-	-	?	.
O=C(O)c1ncn(Cc2ccccc2)c1C(=O)O	6.3µM	-	-	-	32µM	-
COc1ccc(S(=O)(=O)N2CCCCC2c2cc(C(=O)N3CCOCC3)no2)cc1 (stereo not drawn)	.	.	.	.	.	-
COc1ccccc1C=NN1CCCCCC1	44.7µM	.	-	?	.	-
COc1ccc(CCNC(=O)CCc2cn(Cc3ccccc3Cl)c3ccccc23)c(OC)c1	-	.	-	-	?	.
CCn1c(-c2csc3c2CCCC3)n[nH]c1=S	10µM	-	-	-	-	-
COc1cc(C(=O)Nc2nc(N)n(-c3ccccc3)n2)cc(OC)c1OC	-[11.4 µM]	.	-	-	50µM	?
CC1=C(C(=O)Nc2ccccc2)C2(CCCCC2)C(C#N)=C(SCC(N)=O)N1	14µM	.	?	-	?	3.4µM
O=C(O)c1cc(F)c(S(=O)(=O)N2CCN(S(=O)(=O)c3ccc4c(c3)OCCO4)CC2)cc1F	-	.	.	.	.	.
COc1cccc(NC(=S)NCCN2CCOCC2)c1	-	-	-	-	-	-
Cc1ccc(NS(=O)(=O)c2coc(C(N)=O)c2)cc1F	?	-	-	-	-	24µM
CC1CCN(CCCNC(=O)C2CCN(S(=O)(=O)N3CCC4(CC3)OCCO4)CC2)CC1	-	.	-	-	-	-
Cc1cc(Nc2cccc(Br)c2)n2c(nc3ccccc32)c1C#N	-	.	-	-	?	.
Cc1ccc(C)c(OCC(=O)Nc2ccc(S(=O)(=O)Nc3onc(C)c3C)cc2)c1	-	.	-	-	-	-
CCCCC1(Cc2cccc([N+](=O)[O-])c2)C(=O)N(c2ccccc2)N(c2ccccc2)C1=O	-	-	-	-	-	-
CC(C)c1ccc(Nc2ncccc2C(=O)O)cc1	-	-	-	?	-	-
Cc1c(C(=O)OC(C)C(C)C[N+](C)(C)C)oc2ccccc12 (stereo not drawn)	56µM	.	-	-	-	-
Cc1cccc(-n2c(Cn3nc(C)c([N+](=O)[O-])c3C)n[nH]c2=S)c1	22.4µM	-	-	-	-	-
SMILES	JMJD2A Tudor	L3MBTL1 block	VDR inhibitor	HP1b chromo inh	BAZ2B inh	PLK1 PBD block
Cc1ccc(-c2c3c([nH]c(=S)c2C#N)CCCC3)o1	40µM	?	?	?	50µM	12µM
COc1cc(/C=C2\SC(=S)N(NC(=O)c3cccc(O)c3)C2=O)ccc1O	?	.	-	45µM	35µM	-
CCOC(=O)C1CCN(Cc2coc3c(Cl)cc(Cl)cc3c2=O)CC1	20µM	-	-	-	?	-
CCCCCC(O)(CCN1CCCCC1)c1ccc(OCC)cc1 (stereo not drawn)	40µM	.	?	-	-	17µM
COc1cc(O)c(C(CC(=O)N2CCN(c3ccccc3)CC2)c2ccc(N(C)C)cc2)c(OC)c1 (stereo not drawn)	28.2µM	.	-	?	25.1µM	-
Cc1ccc(-n2c(=O)c3c(cnn3C)n(CC(=O)Nc3cccc(Cl)c3)c2=O)cc1	-	.	-	-	-	.
COc1ccc(NC(C)C(=O)Nc2cccc(S(=O)(=O)N3CCOCC3)c2)cc1OC (stereo not drawn)	-	-	-	-	.	-

Assay outcomes from PubChem BioAssay.
